Results as given in ChEMBL document CHEMBL4513216, “Probing the Open Global Health Chemical Diversity Library for Multistage-Active Starting Points for Next-Generation Antimalarials” (ACS Infect Dis, 2020).
About 8,600 (12%) of roughly 69,000 compounds showed an effect of 50% or more. The full list was thinned out, with strong results kept by preference.

Test system: Plasmodium berghei
Test: Screen against P. berghei liver stage (PbLuc), transformed with Luciferase, at 10uM
Type: functional, HepG2
Details: tested at 10 uM

Point of comparison: `COCCN1C(=O)c2ccc(C(=O)NCCc3c[nH]cn3)cc2C1=O`, INHIBITION 68.4%. Against it:
- Fc1ccc(-c2nc(CN3CCCCC3Cn3cncn3)co2)cc1 (stereo not given) — lower, -0.113%
- COCCN(Cc1ccccc1)C(=O)c1csc(-c2nnc[nH]2)n1 — lower, 24.7%
- COc1cccc(CN(C)C(=O)c2csc(-c3nnc[nH]3)n2)c1 — lower, 40.9%
- CN(CCCOc1ccccc1)C(=O)c1csc(-c2nnc[nH]2)n1 — lower, 53.9%
- Cc1ccccc1-c1cncc(C2CCN(CC(=O)N(C)C)CC2)n1 — lower, -0.371%
- Cc1cc(F)ccc1NS(=O)(=O)c1cc2c(c(C(=O)O)c1)OCCO2 — lower, 25.1%
- CSCC(C)(O)CNc1cccc(F)c1C(C)=O (stereo not given) — lower, 21.8%
- CSCC(C)(O)CNc1cccc(F)c1C#N (stereo not given) — lower, 56.5%
- CC(C)C(C)(O)CNc1cccc(F)c1C#N (stereo not given) — lower, -23.8%
- CCOc1ncccc1NC(=O)c1cc(C)sc1C — lower, -8.66%
- Fc1ccc(F)c(CN2CCC(c3cc4ncccc4cn3)CC2)c1 — lower, 63.8%
- COc1ccc(C)cc1CN1CCC(c2cc3ncccc3cn2)CC1 — higher, 87.9%
- CCc1onc(C)c1C(=O)N1CCC(c2cc3ncccc3cn2)CC1 — lower, 17.1%
- Fc1cccc(CN2CCC(c3cc4ncccc4cn3)CC2)c1F — lower, 52.7%
- Fc1cccc(CN2CCC(c3n[nH]c4ncccc34)CC2)c1F — lower, 42.6%
- COc1ccc(C)cc1CN1CCN(Cc2nccn2C)CC1 — lower, -190%
- Fc1cccc(CN2CCC(c3noc(-c4ccccn4)n3)CC2)c1F — lower, -6.73%
- Fc1cc(F)cc(CN2CCC(c3cc4ncccc4cn3)CC2)c1 — lower, 32.3%
- Fc1ccc(F)c(CN2CCC(c3cnccn3)CC2)c1 — lower, 34.1%
- Cc1ccsc1C(CNC(=O)c1cc(=O)c2ccccc2[nH]1)N(C)C (stereo not given) — lower, -38.6%
- FC(F)(F)c1csc(N2CCN(Cc3ccccn3)CC2)n1 — lower, 1.56%
- COC(=O)CCN(C)C(=O)c1ccc(-c2cscn2)cc1 — lower, 67.3%
- O=C(O)c1ccc(-c2cscn2)cc1 — lower, -36.1%
- CN(C)C(=O)c1ccc(-c2cscn2)cc1 — lower, 14.6%
- Nc1ncnc2[nH]c(N3CCCCC3)nc12 — lower, 4.12%
- CSc1nc(N)cc(N2C[C@H]3CC[C@@H](C2)N(CC2CC2)C3=O)n1 — lower, -65%
- CC(C)CCN1C(=O)c2ccc(C(=O)NCCc3c[nH]cn3)cc2C1=O — lower, 65.4%
- CCCNC(=O)c1ccc2c(c1)C(=O)N(CC(C)C)C2=O — lower, 31.8%
- O=C(NCCc1c[nH]cn1)c1ccc2c(c1)C(=O)N(C1CCCC1)C2=O — lower, 36.6%
- O=C(NCCc1c[nH]cn1)c1ccc2c(c1)C(=O)N(C1CC1)C2=O — lower, -36.3%
- COCCCN1C(=O)c2ccc(C(=O)NCCc3c[nH]cn3)cc2C1=O — lower, 34.3%
- O=C(NCCc1c[nH]cn1)c1ccc(S(=O)(=O)NC2CCCC2)cc1 — lower, 7.65%
- CCC(C)N1C(=O)c2ccc(C(=O)NCCc3c[nH]cn3)cc2C1=O (stereo not given) — lower, 53.2%
- CC(C)CN1C(=O)c2ccc(C(=O)NCCc3c[nH]cn3)cc2C1=O — lower, 24.5%
- CCc1nnc(CN(C)C2CCCN(Cc3noc(C4CC4)n3)C2)o1 (stereo not given) — lower, 27.8%
- Cc1ccc(F)c(NC(=O)NCCCn2nc3ccccn3c2=O)c1 — lower, -0.113%
- O=C(c1ccc(-c2cn[nH]c2)nc1)N1CCC(N2CCOCC2)CC1 — lower, 10.1%
- CCc1ccc(NS(=O)(=O)C=c2[nH]c(=O)n3cccc3c2=O)cc1 — lower, -101%
- CC(CCN1CCCn2nc(CNS(C)(=O)=O)cc2C1)c1ccccc1 (stereo not given) — lower, 27.6%
- CN(Cc1cccc(C(N)=O)c1)Cc1nc2c(cnn2C)c(=O)[nH]1 — lower, -29.7%
- Fc1ccccc1-c1nc(CNCCn2cccn2)cs1 — lower, -58.7%
- CCN1CCCC12CCN(C(=O)c1nccn1C)CC2 — lower, -26.5%
- CCOc1ccc(CN(CC)C(=O)c2ccc(C)[nH]c2=O)cc1OC — lower, 20.85%
- CC(C)N(C)C[C@H]1OC[C@@H]2CCN(Cc3cccc(C#N)c3)C[C@@H]21 — lower, 23.3%
- CCN(CC)c1nc2ccsc2c(=O)n1CCC(=O)NC1CCCC1 — lower, 58.4%
- CSc1nc2ccsc2c(=O)n1CC(=O)NC1CCCCC1 — lower, 26.6%
- CSc1nc2ccsc2c(=O)n1CC(=O)NC1CCCC1 — lower, -58.7%
- CCN(CC)c1nc2ccsc2c(=O)n1CCC(=O)NCc1ccco1 — lower, 55.7%
- Cc1ccn(CCC(=O)NCc2ccco2)n1 — lower, 26%
- CCN(CC)c1nc2ccsc2c(=O)n1CCC(=O)NCc1cccs1 — lower, 30.2%
- O=C(Nc1cccnc1)NC(CCCO)c1ccccc1 (stereo not given) — lower, 14.1%
- COCCN1C[C@H]2[C@@H](C1)N(Cc1cnn(C)c1)CC[C@H]2OC — lower, -4.88%
- O=C(c1ccc(-n2cccn2)nc1)N1CCCC(n2cccn2)C1 (stereo not given) — lower, 26.45%
- COc1ccc(OC)c(Sc2ncccc2C(=O)NCC2CC2)c1 — lower, 23.3%
